# Results from PubChem BioAssay AID651597 (National Center for Advancing Translational Sciences (NCATS), 2012).
# Among all 1,100 compounds or so, about 390 (35%) were called active. Another 30% or so got no clear call; they are omitted. Some of the results follow. Values without a mark were called inactive. Calls follow the shape of the dose curve; as a rule, active = well fitted inhibition curve with a large enough effect; inconclusive = small, poorly fitted or top-dose-only effect; inactive = flat fitted curve, though single readings scatter.
# Target: Luciferin 4-monooxygenase (Photinus pyralis) (UniProt P08659)
# Test: qHTS of Nrf2 Activators: Hit Validation in Secondary FLuc Assay; also: nearly all actives have a fitted effect of over 65% in size
# Details: firefly luciferase inhibition counter-screen, luminescence; series mostly up to 57.5 µM; activity, negative = inhibition: at the top concentration
# Outline: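 Counter-screen on purified firefly luciferase with ATP and D-luciferin at Km concentrations; compounds flagged if they inhibit the enzyme, indicating possible reporter stabilization rather than ARE activation.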
# % is scaled to controls: 0 for no effect and ±100 for the full control effect; potency is read from the fitted curve at half-maximal effect.
Structure (SMILES),"activity, negative = inhibition",Potency
Cc1nc(NC(=O)c2ccc(Br)o2)ccc1Br,,9.53 µM (active)
Cc1nn2c(-c3ccco3)nnc2c2ccccc12,,16.9 µM (active)
Cc1ccc(-c2nc(NCc3ccco3)c3ccccc3n2)cc1,,10.7 µM (active)
Nc1ccccc1C=C1Cc2ccccc2C1=O,,0.426 µM (active)
COc1ccc(/C=C2/CCCC(CN(C)C)C2=O)cc1 (centres undefined),,3.38 µM (active)
COc1cc(OC)c(OC)cc1/C=C1/Cc2ccccc2C1=O,3.06%,
Cc1ccc2cccnc2c1NC(=S)NC(=O)c1ccccc1,,15.1 µM (active)
c1ccc(CNc2nc(NCc3ccco3)nc(N3CCOCC3)n2)cc1,5.72%,
CC(C)Cc1cc(-c2ccco2)c(C#N)c(N)n1,-13.5%,
COc1ccccc1NC(=O)c1ncn(-c2ccccc2)n1,,10.7 µM (active)
O=C(Nc1ccc(N2CCN(C(=O)c3ccc(Cl)cc3)CC2)cc1)c1ccc([N+](=O)[O-])o1,-19.8%,
CCn1c(=O)c([N+](=O)[O-])c(NCc2ccco2)c2ccccc21,5.01%,
CC(=O)N1CCc2c(sc(NC(=O)CCS(=O)(=O)c3ccccc3)c2C#N)C1,2.37%,
CS(=O)(=O)c1nc(S(=O)(=O)c2ccc(Cl)cc2)c(N2CCN(CCO)CC2)s1,-0.882%,
O=C(NCc1ccco1)c1n[nH]c(=O)c2ccccc12,7.6%,
O=C1N/C(=N\N=C\c2ccco2)SC1Cc1ccc(F)cc1 (centres undefined),-17.3%,
COC(=O)CSc1nc2ccccn2c(=O)c1C=O,6.66%,
FC(F)(F)c1nnc2c(Sc3ccccn3)nc3ccccc3n12,-5.64%,
Cn1c(CC2C(=O)Nc3ccc(Br)cc32)nc2ccccc2c1=O (centres undefined),-7.26%,
Fc1ccc(Nc2nc3ccccc3n3cnnc23)c(F)c1,6.09%,
CC1(O)c2ccccc2C(=O)N1CCc1ccccc1F (centres undefined),,6.75 µM (active)
O=C1C(=C2CCc3ccccc32)Cc2ccccc21,,0.301 µM (active)
Cc1cc(NC(=O)CC(C)(C)C)nc2c1c(=O)oc1ccccc12,-2.51%,
N#C/C(=C\C=C\c1ccccc1)C(=O)NCc1cccnc1,-7.08%,

Structure (SMILES),"activity, negative = inhibition",Potency
O=c1c2ccccc2oc2ccc(-c3ccc4cc[nH]c4c3)cc12,,0.135 µM (active)
OCC1OC(n2cnc3c(NCc4ccccc4O)ncnc32)C(O)C1O (centres undefined),-0.396%,
O=C1C2C3C=CC(C4CC34)C2C(=O)N1/N=C/c1ccc([N+](=O)[O-])o1 (centres undefined),-29.9%,
c1ccc(Cn2ncc3c(NCc4ccco4)ncnc32)cc1,3.05%,
O=C(Nc1c(O)c2ccccc2[nH]c1=O)c1ccco1,-21.5%,
O=C(CNC(=S)NC(=O)c1ccccc1Br)c1ccccc1,-2.89%,
Cc1sc2ncnc(NCc3ccco3)c2c1C,-16.7%,
COC(=O)c1sccc1NC(=O)c1ccc(OC)c(OC)c1,1.53%,
Cc1ccc(Cc2c(-c3ccco3)nc3c4ccccc4ccn23)cc1,,0.239 µM (active)
C#CCSc1nnc(-c2sc3ccccc3c2Cl)o1,,2.39 µM (active)
CCCn1nc([N+](=O)[O-])c(C(C#N)c2nc3ccccc3s2)c(Cl)c1=O (centres undefined),,12 µM (active)
O=C(CSc1nccc(-c2cccs2)n1)Nc1cccc(Cl)c1,-5.97%,
O=C(c1ccc(S(=O)(=O)Cc2ccccc2Cl)c([N+](=O)[O-])c1)N1CCOCC1,-6.47%,
CC(=O)Nc1ccc(O)c(-c2nc3ccccc3s2)c1,,2.13 µM (active)
CC1CCCCC1NC(=O)COC(=O)c1c2c(nc3ccccc13)/C(=C/c1ccco1)CC2 (centres undefined),,4.78 µM (active)
O=C(CSc1nnc(-c2ccco2)c(-c2ccco2)n1)c1ccccc1,,2.69 µM (active)
Cc1ccccc1/C=C1\C(=O)Nc2ccc(F)cc21,-16.3%,
CCOc1ncccc1-c1nc(-c2cccs2)no1,,15.1 µM (active)
N#Cc1c(-c2ccccc2)cc(-c2ccccc2)[nH]c1=O,1.09%,
O=C(Nc1cc(Cl)ccc1-n1cncn1)c1ccco1,-2.78%,
O=C1C(Cl)=C(N2CCN(c3ccccc3[N+](=O)[O-])CC2)C(=O)c2ccccc21,,1.2 µM (active)
COc1ccc(O)c(-c2cc(-c3ccccc3Cl)[nH]n2)c1,,6.01 µM (active)
O=C(/C=C/c1ccc(-c2ccccc2[N+](=O)[O-])o1)c1ccc(Br)cc1,,6.01 µM (active)
CC(/C=C(\NC(=O)c1ccccc1)C(=O)N=Nc1c(O)[nH]c2ccc(C)cc12)=C\c1ccccc1,-11.7%,

Structure (SMILES),"activity, negative = inhibition",Potency
Cc1ccc2oc(-c3cccc(NC(=O)c4ccc(Br)o4)c3)nc2c1,,8.49 µM (active)
O=C(Nc1ccccc1)c1nc[nH]c1C(=O)Nc1ccccc1F,-0.43%,
[O-][n+]1onc2c3cc(-c4ccccc4)nnc3ccc21,-23.4%,
O=C(CCS(=O)(=O)c1ccccc1)Nc1nc(-c2ccccn2)cs1,-28.2%,
Cc1cc(NCc2ccco2)n2c(nc3ccccc32)c1C#N,-6.56%,
COc1ccc(O)c(-c2cc(-c3ccc(F)cc3)n[nH]2)c1,,4.78 µM (active)
CC(C)(C)/C(O)=C/c1nc2cc(Cl)ccc2oc1=O,3.24%,
Oc1c(-c2cc(-c3ccco3)[nH]n2)ccc2ccccc12,,0.953 µM (active)
COc1ccc(C(C#N)=C2C=CC(=NO)C=C2)cc1,,8.49 µM (active)
COc1ccccc1NC(=O)CSc1ccc(-c2ccco2)nn1,,15.1 µM (active)
Clc1ccsc1-c1csc(-c2cccnc2)n1,,3.38 µM (active)
N#Cc1c(NC(=O)c2ccc([N+](=O)[O-])o2)sc2c1CCC2,,1.69 µM (active)
O=C(/C=C/c1cccs1)c1ccco1,,9.53 µM (active)
CC(=NNC(=O)CSc1nc2ccccc2o1)c1ccco1,1.42%,
CN1CCN(C(=O)CCN2C(=O)/C(=C/c3cccc(Br)c3)SC2=S)CC1,-25.4%,
Cc1cc(C)n(S(=O)(=O)/C=C/c2ccccc2)n1,2.85%,
COCCN(C(=O)COC(=O)/C=C/c1ccccc1Cl)c1c(N)n(Cc2ccccc2)c(=O)[nH]c1=O,3.75%,
CN1CCCC1CCNc1ccc2c(=O)c3ccccc3oc2c1 (centres undefined),,6.75 µM (active)
CNc1ccc(Br)cc(C(=O)/C=C/c2cccc(OC)c2)c1=O,,8.49 µM (active)
COc1ccccc1C(=O)COC(=O)c1cccs1,,2.69 µM (active)
O=C(Nc1ccccn1)c1csc2c1CCCC2,,3.01 µM (active)
CCCN(C(=O)c1ccco1)c1nnc(-c2ccccc2C)s1,,6.75 µM (active)
CCN=c1scc(C)n1/N=C/c1ccsc1,,6.75 µM (active)
O=C(Nc1nc2c(Cl)cccc2s1)c1ccc([N+](=O)[O-])o1,,10.7 µM (active)

Structure (SMILES),"activity, negative = inhibition",Potency
O=C(Nc1ccc(F)cc1)c1nsc(Cl)c1Cl,,1.69 µM (active)
CCn1c(NC(=O)c2ccccc2)nc2ccccc21,,9.53 µM (active)
COC(=O)c1sccc1NC(=O)c1cc(C)on1,6.05%,
CCn1c(NC(=O)c2cccs2)nc2ccccc21,,12 µM (active)
Cc1[nH]c2ccccc2c1N=Nc1ccccc1F,,19 µM (active)
COCCn1c(C(F)(F)F)ccc(NC(=O)c2ccccc2)c1=O,,4.78 µM (active)
C=C1C2=C(C(=O)N1OC)[C@@H](O)[C@@](C)(O)[C@@H](CCCCC)O2,1.91%,
N#Cc1nc(-c2ccc(F)cc2)oc1NCc1ccco1,-27.6%,
Cc1cc(Br)ccc1NC(=O)CNC(=O)Cn1ncc(Cl)c(Cl)c1=O,-3.69%,
Cc1cc(C)n(-c2nc3ccccc3c(=O)n2OCc2ccc(F)cc2)n1,-3.71%,
COc1cccc(NC(=O)c2nn(C)cc2Br)c1,,12 µM (active)
Cc1ccc(S(=O)(=O)CCSC(=N)N)cc1,4.13%,
COc1ccccc1C(=O)NCc1nc2cccnc2n1Cc1ccc(F)cc1,2.77%,
C/C(=N\Nc1ccc2nncn2n1)c1ccc(Cl)s1,-3.88%,
C[C@H]1CCC[C@]2(C)C[C@H]3OC(=O)C(CN4CCCCCC4)[C@H]3C=C12 (some centres undefined),1.07%,
O=[N+]([O-])c1cccc(-c2cnc3ccccc3n2)c1,-28.7%,
CCOc1ncccc1C(=O)NNC(=O)c1ccc(NS(=O)(=O)c2cccs2)cc1,-0.928%,
CC(=O)c1nn(-c2ccccc2)cc1C(=O)c1cccc(Br)c1,-11%,
CCc1nn2c(-c3ccco3)ccnc2c1-c1ccccc1,6.51%,
O=C(Nc1cc(Br)ccc1O)c1cnn2c(C(F)F)cc(C3CC3)nc12,-21.9%,
CC1CCN(CC2C(=O)O[C@@H]3C[C@@]4(C)CCC[C@H](C)C4=C[C@H]23)CC(C)(C)C1 (some centres undefined),-1.7%,
Cc1ccc(-c2nc3cccnc3s2)cc1NC(=O)c1ccco1,,8.49 µM (active)
CN1CCN(c2sc(S(C)(=O)=O)nc2S(=O)(=O)c2ccc(Cl)cc2)CC1,-0.708%,
COc1cc(NC(=S)Nc2ccccn2)c(OC)cc1Cl,-25.7%,

Structure (SMILES),"activity, negative = inhibition",Potency
COc1ccccc1Cc1c(-c2ccco2)nc2c3ccccc3ccn12,,0.301 µM (active)
O=C(NC(=S)Nc1ccc(Br)cn1)c1cccs1,,0.19 µM (active)
O=[N+]([O-])c1ccccc1N/N=C/c1c[nH]c2ccccc12,,0.601 µM (active)
O=C(/C=C/c1ccco1)Nc1cccnc1Cl,,6.01 µM (active)
O=C(N=Nc1c(O)[nH]c2ccc(Br)cc12)c1ccco1,,10.7 µM (active)
O=C(Nc1ccccc1C(=O)N/N=C/c1ccco1)c1ccc(F)cc1,,4.78 µM (active)
Nc1ccc2c(c1)Cc1c(F)cccc1-2,,7.57 µM (active)
COc1ccc(S(=O)(=O)N2CCN(C(=O)c3ccc([N+](=O)[O-])o3)CC2)cc1,8.39%,
COC1=C(C)C(O)=C(C(=O)/C=C/c2ccccc2)C(=O)C1(C)C,-7.39%,
CNc1nc(N)c([N+](=O)[O-])c(Nc2cccc(Cl)c2)n1,5.42%,
CC1CN(c2sc(S(C)(=O)=O)nc2S(=O)(=O)c2ccc(Cl)cc2)CC(C)O1 (centres undefined),-28.1%,
O=c1c(Cl)c(N/N=C/c2ccc(Cl)cc2)cnn1-c1ccccc1,,19 µM (active)
Cc1cc(N/N=C/c2c(O)ccc3ccccc23)nc(-c2ccccc2O)n1,,7.57 µM (active)
CC(=O)Oc1c(-c2ccco2)oc2ccccc2c1=O,-8.33%,
Cc1c(=O)n(OCc2ccc(Cl)cc2)c2ccccc2[n+]1[O-],1.48%,
Cc1n[nH]c(=S)n1/N=C/c1ccc(-c2ccccc2[N+](=O)[O-])o1,,9.53 µM (active)
COc1cccc(/C=C2/CCC(CN(C)C)C2=O)c1 (centres undefined),,1.51 µM (active)
CC(C)=NNc1cnnc2ccc([N+](=O)[O-])cc12,,10.7 µM (active)
c1ccc(N=NC2=NN(c3ccccc3)CS2)cc1,,2.13 µM (active)
O=[N+]([O-])c1cccc(C=NN=Cc2ccccc2O)c1,,0.601 µM (active)
Clc1ccc(Br)cc1-c1nc(-c2ccncc2)no1,,8.49 µM (active)
Cc1ccc(S(=O)(=O)c2cc3ccccc3oc2=O)cc1,-1.58%,
O=C(/C=C/c1ccco1)Nc1ccc2nn(-c3ccccc3)nc2c1,,9.53 µM (active)
